Values without a mark were called inactive. Cut-off read from the data, not from the text of the source: active = inhibition above about 55%; inactive = the rest.

The subject of this assay is SARS coronavirus 3C-like protease (3CLpro, nsp5). Description: blockers of SARS 3CLpro activity – biochemical, fluorescence, set 2, late-stage follow-up (AID 488984). The conditions noted are these: recombinant 3CLpro, fluorogenic peptide cleavage; at 100 µM; stronger effect = higher value.
With `CC(C)c1ccc(N(C(=O)c2ccc(C(F)(F)F)nc2)C(C(=O)NC(C)(C)C)c2ccsc2)cc1` (stereo not given), the inhibition is 8.21%.

Take `Cc1nc2ccccc2n1CC(=O)N(c1ccc(N)cc1)C(C(=O)NC(C)(C)C)c1ccsc1` (stereo not given): the inhibition was 1.01%. As for `CC(C)(C)NC(=O)C(c1cccnc1)N(C(=O)Cc1cccc2ccccc12)c1ccc(C(C)(C)C)cc1` (stereo not given), the inhibition is 19.6%. The figure for `CC(C)(C)NC(=O)C(c1cccnc1)N(C(=O)c1ccc(C#N)cc1)c1ccc(F)cc1` (stereo not given) is -13.5%; for `CC(C)c1ccc(N(C(=O)c2n[nH]c3ccccc23)C(C(=O)NC(C)(C)C)c2ccsc2)cc1` (stereo not given) it is 7.3%. With `CC(C)(C)NC(=O)C(c1ccsc1)N(C(=O)c1ccc(C(F)(F)F)nc1)c1ccc(C(C)(C)C)cc1` (stereo not given), the inhibition is 19.7%.

As for `CC(C)c1ccc(N(C(=O)Cc2cccc3ccccc23)C(C(=O)NC(C)(C)C)c2ccsc2)cc1` (stereo not given), the inhibition was 8.43%.

Regarding `CC(C)(C)NC(=O)C(c1cccnc1)N(C(=O)c1ccco1)c1ccc(F)cc1` (stereo not given), the inhibition is -4.66%. `CC(C)c1ccc(N(C(=O)c2cccc3c2CCCC3)C(C(=O)NC(C)(C)C)c2cccnc2)cc1` (stereo not given): the inhibition was -5.03%. The figure for `CC(C)(C)NC(=O)C(c1ccsc1)N(C(=O)Cc1c[nH]c2ccccc12)C1CC1` (stereo not given) is 48.4%.

For orientation: inhibition means the drop in the measured response relative to a control, in per cent.

The values above are taken from PubChem BioAssay AID488984 (The Scripps Research Institute Molecular Screening Center, 2010).
